Among the data in PubChem BioAssay (NCATS) are Potency values, retold here.

A number with no mark means an inactive call. The rule behind the calls is not given here.
Potency is the fitted concentration of half-maximal effect.

The test system of this test is HIV-1 nucleocapsid protein NCp7 (binding to TG oligonucleotide). Kind of test: HIV Nucleocapsid (AID 346).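 Note: potency is for inhibitors that block NC binding and lower polarization.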 The settings on record: HIV-1 NC / fluorescein-TGTGTGTG probe, fluorescence polarization. The procedure, abridged:
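NCp7 100 nM + fluorescein TG4xF 10 nM; Hepes pH 7.5/250mM NaCl/1uM ZnCl2/0.004% PEG 20000; 1 hr RT; FP, 45 s exposure; oligo-only wells as negative control.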
In the case of `O=C(Nc1ccccc1)N1CC2(CCN(S(=O)(=O)c3ccccc3)CC2)C1`, the Potency was more than 20 µM. For the compound `COc1ccc(NC(=O)N2CC3(CCN(C(C)=O)CC3)C2)cc1`, the Potency was more than 20 µM. For the compound `CC(=O)NCCNc1ncnc2ccc(-c3ccc(C(=O)N(C)C)cc3)cc12`, the Potency is more than 20 µM.

On to `c1csc(CNc2ncncc2-c2ccc3c(c2)OCO3)c1`, for which the Potency is more than 20 µM. With `c1ccc(-c2cccc(N3CCC4(CCNCC4)CC3)c2)cc1`, the Potency was more than 20 µM. In the case of `COc1ccccc1CNc1cc(-c2cccc(C#N)c2)ncn1`, the Potency is more than 20 µM. Turning to `Cc1cnc(CNc2nc(-c3cccnc3)nc3ccccc23)cn1`, the Potency is more than 20 µM.

With `Cc1ccccc1-c1nc(NC2CC2)c2ccccc2n1`, the Potency is more than 20 µM. For `CN(C)c1ncc2nc(-c3cc(F)cc(F)c3)c(=O)n(C3CC3)c2n1`, the Potency is more than 20 µM.

On to `COc1ccc(-n2c(=O)cnc3cnc(N(C)C)nc32)cc1`, for which the Potency is more than 20 µM.

Regarding `Clc1ccccc1-c1ccc2ncnc(NCCN3CCOCC3)c2c1`, the Potency is more than 20 µM. The result for `O=c1c(-c2ccc(Cl)cc2)nc2cnc(Oc3ccccc3)nc2n1C1CC1` reads more than 20 µM. In the case of `COc1ccc2[nH]cc(CCNc3ccnc(-c4cccc(C#N)c4)n3)c2c1`, the Potency is more than 20 µM. To `COCCn1c(=O)c(-c2cc(F)cc(F)c2)nc2cnc(Oc3ccc(OC)cc3)nc21` belongs more than 20 µM; to `CC(=O)N1CCC2(CC1)CCN(c1cccc(-c3ccccc3)c1)CC2`, more than 20 µM; to `COC(=O)N1CCC2(CC1)CCN(c1ncccn1)CC2`, more than 20 µM. The result for `Cc1cccc(CNc2ncncc2-c2cccc(C#N)c2)c1` reads more than 20 µM.

Take `Cc1noc(C)c1-c1ccc2ncnc(Nc3ccccc3)c2c1`: the Potency was more than 20 µM. With `CN(C)c1nc(-c2ccoc2)nc2ccccc12`, the Potency is more than 20 µM. To `CS(=O)(=O)Nc1cccc(-c2nccc(NCc3ccccc3)n2)c1` belongs more than 20 µM. For `COc1cccc(Nc2ncc3nc(-c4cn(C)c5ccccc45)c(=O)n(CCC#N)c3n2)c1`, the Potency is more than 20 µM.

`N#Cc1ccc(CN2CCC3(CC2)CCN(C(=O)c2cnccn2)CC3)cc1`: the Potency is more than 20 µM. Take `N#Cc1ccc(CN2CCC3(CC2)CCN(S(=O)(=O)c2ccccc2)CC3)cc1`: the Potency is more than 20 µM.

Consider `COc1ccccc1CCn1c(=O)c(-c2ccccc2)nc2cncnc21`, for which the Potency is more than 20 µM.

`CN(C)C(=O)c1ccc(-c2ccc3ncnc(NCc4cccs4)c3c2)cc1`: the Potency was more than 20 µM. For `Cc1cccc(CNc2ncnc3ccc(-c4cccc(NS(C)(=O)=O)c4)cc23)c1`, the Potency was more than 20 µM. In the case of `Cn1c(=O)c(-c2cccs2)nc2cnc(N3CCOCC3)nc21`, the Potency was more than 20 µM. To `O=S(=O)(c1ccccc1)N1CCC2(CCN(Cc3ccccc3)CC2)CC1` belongs more than 20 µM. In the case of `Cc1cccc(CNc2ncncc2-c2ccccc2C)c1`, the Potency was more than 20 µM. In the case of `Cc1cccc(CNc2ncnc3ccc(-c4c(C)noc4C)cc23)c1`, the Potency was more than 20 µM. To `COc1ccccc1CCn1c(=O)c(-c2cc(F)cc(F)c2)nc2cncnc21` belongs more than 20 µM; to `O=c1c(-c2ccc(Cl)cc2)nc2cncnc2n1Cc1ccccc1`, more than 20 µM; to `COc1ccc(-c2nc3cnc(N4CCOCC4)nc3n(C)c2=O)cc1`, more than 20 µM.

Regarding `O=c1c(-c2cc(F)cc(F)c2)nc2cnc(N3CCOCC3)nc2n1Cc1ccc(F)cc1`, the Potency is more than 20 µM. With `COc1ncc2nc(-c3cn(C)c4ccccc34)c(=O)n(CCc3ccccc3)c2n1`, the Potency is more than 20 µM. To `CNc1ccnc(-c2ccccc2CN(C)C)n1` belongs more than 20 µM; to `Cn1cccc1C(=O)N1CCC2(CCN(C(=O)Nc3ccccc3)CC2)CC1`, more than 20 µM; to `O=C(c1ccncc1)N1CCC[C@@]2(CCN(Cc3cc(C(F)(F)F)cc(C(F)(F)F)c3)C2)C1`, more than 20 µM. `COC(=O)N1CCC2(CCCN(Cc3cc(C(F)(F)F)cc(C(F)(F)F)c3)C2)CC1`: the Potency is more than 20 µM. Regarding `COc1ccc2[nH]cc(CCNc3ncncc3-c3ccc(C(=O)N(C)C)cc3)c2c1`, the Potency is more than 20 µM.
